Experimental data published in the supplement of paper PMC12494721.
Counter-ions that a name gives are not always drawn.

Legend:
Settings in all cases: 20 µM; incubation time: 27 h, anaerobic, 37 °C;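 for the amine columns active = adjusted P below 0.05 in both replicates with a change the same way and a mean fold change under 0.8 or over 1.25; inactive = the rest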
[1] = system: Clostridium sporogenes DSM 1664; assay: growth (OD595) fold change vs plate DMSO controls (fold change (ratio)); higher = more growth
Procedure, shortened: (§1)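 After 27 h at 37 °C under anaerobic conditions, 96-well cultures in mGAM were shaken and read at 595 nm. The readings were blank-subtracted, corrected for compound background using 20 µM compound solutions in water, and converted to OD with a calibration factor of 5. Growth is defined as the fold change over the median of DMSO controls on each plate. Fold changes above 1.5 were set to NA, and each value is the mean of 2 biological replicates.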

Escherichia coli IAI1 [2] = assay: as above
Procedure, shortened: as §1

[3] = system: Klebsiella aerogenes DSM 30053; assay: as above
Procedure, shortened: as §1

[4] = system: Ruminococcus gnavus DSM 108212; assay: as above
Procedure, shortened: as §1

[5] = system: Klebsiella aerogenes DSM 30053; assay: fold change of Histamine concentration vs plate DMSO controls (fold change (ratio)); higher = more amine produced, active = hit call of the paper (significant change in both replicates, either direction)
Procedure, shortened: (§2)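 Amines were quantified by LC–triple-quadrupole MS in dynamic MRM mode against external calibration curves, with drift correction within each batch. The samples were whole anaerobic mGAM cultures of four gut bacterial strains, grown for 27 h at 37 °C in 80 µL wells and extracted with cold acetonitrile/methanol with 0.1% formic acid, then centrifuged. Values are reported as fold change over DMSO controls on the same plate. The mean of 2 biological replicates is given.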

[6] = system: Clostridium sporogenes DSM 1664; assay: fold change of Tryptamine concentration vs plate DMSO controls (fold change (ratio)); higher = more amine produced, active = hit call of the paper (significant change in both replicates, either direction)
Procedure, shortened: as §2

[7] = system: Ruminococcus gnavus DSM 108212; assay: as above
Procedure, shortened: as §2

Escherichia coli IAI1 [8] = assay: fold change of Putrescine concentration vs plate DMSO controls (fold change (ratio)); higher = more amine produced, active = hit call of the paper (significant change in both replicates, either direction)
Procedure, shortened: as §2

[9] = system: Klebsiella aerogenes DSM 30053; assay: as above
Procedure, shortened: as §2

Escherichia coli IAI1 [10] = assay: fold change of Cadaverine concentration vs plate DMSO controls (fold change (ratio)); higher = more amine produced, active = hit call of the paper (significant change in both replicates, either direction)
Procedure, shortened: as §2

[11] = system: Klebsiella aerogenes DSM 30053; assay: as above
Procedure, shortened: as §2

[12] = system: Ruminococcus gnavus DSM 108212; assay: fold change of 2-Phenylethylamine concentration vs plate DMSO controls (fold change (ratio)); higher = more amine produced, active = hit call of the paper (significant change in both replicates, either direction)
Procedure, shortened: as §2

| Structure (SMILES) | growth [1] | growth (Escherichia coli IAI1 [2]) | growth [3] | growth [4] | fold change of Histamine concentration [5] | fold change of Tryptamine concentration [6] | fold change of Tryptamine concentration [7] | fold change of Putrescine concentration (Escherichia coli IAI1 [8]) | fold change of Putrescine concentration [9] | fold change of Cadaverine concentration (Escherichia coli IAI1 [10]) | fold change of Cadaverine concentration [11] | fold change of 2-Phenylethylamine concentration [12] |
| --- | --- | --- | --- | --- | --- | --- | --- | --- | --- | --- | --- | --- |
| C=C[C@H]1CN2CC[C@H]1C[C@H]2[C@H](OC(=O)OCC)c1ccnc2ccc(OC)cc12 [Quinine ethyl carbonate] | 1.08 | 1.01 | 1.01 | 0.915 | 0.967 (inactive) | 1.01 (inactive) | 0.955 (inactive) | 1.03 (inactive) | 0.985 (inactive) | 1.01 (inactive) | 0.993 (inactive) | 1.03 (inactive) |
| CC[C@H](C)C1O[C@]2(C=C[C@@H]1C)C[C@@H]1C[C@@H](C/C=C(\C)[C@@H](O[C@H]3C[C@H](OC)[C@@H](O[C@H]4C[C@H](OC)[C@H](NC)[C@H](C)O4)[C@H](C)O3)[C@@H](C)/C=C/C=C3\CO[C@@H]4[C@H](O)C(C)=C[C@@H](C(=O)O1)[C@]34O)O2 (stereo partly drawn) | 0.931 | 1.08 | 1.05 | – | 0.888 (inactive) | 0.823 (inactive) | 0.581 (active) | 1.05 (inactive) | 0.995 (inactive) | 1.02 (inactive) | 0.995 (inactive) | 0.654 (inactive) |
| CC(NC(C)(C)C)C(=O)c1cccc(Cl)c1 (stereo not drawn) [Bupropion hydrochloride] | 0.957 | 1.01 | 0.949 | 1.02 | 1.08 (inactive) | 0.987 (inactive) | 1.08 (inactive) | 1.02 (inactive) | 0.995 (inactive) | 1 (inactive) | 0.97 (inactive) | 1.12 (inactive) |
| CCOC(=O)c1cncn1[C@H](C)c1ccccc1 [Etomidate] | – | 1.22 | 0.988 | 0.931 | 0.992 (inactive) | – | 1.06 (inactive) | 0.985 (inactive) | 1.07 (inactive) | 0.973 (inactive) | 1.07 (inactive) | 1.19 (inactive) |
| OC(Cc1ccccc1Cl)(Cn1nc[nH]c1=S)C1(Cl)CC1 (stereo not drawn) | 0.971 | 1.12 | 0.969 | 0.953 | 1.04 (inactive) | 1.02 (inactive) | 0.978 (inactive) | 0.937 (inactive) | 0.96 (inactive) | 0.946 (inactive) | 0.974 (inactive) | 0.951 (inactive) |
| O=C1CC[C@@]2(O)[C@H]3Cc4ccc(O)c5c4[C@@]2(CCN3CC2CC2)[C@H]1O5 [Naltrexone hydrochloride dihydrate] | – | 0.661 | 0.69 | 0.579 | 1.03 (inactive) | – | 0.934 (inactive) | 1.02 (inactive) | 1.01 (inactive) | 0.995 (inactive) | 0.992 (inactive) | 0.896 (inactive) |
| COC[C@@H](NC(C)=O)C(=O)NCc1ccccc1 [Lacosamide] | 1.07 | 1.01 | 1.06 | 0.96 | 1.08 (inactive) | 1 (inactive) | 1.04 (inactive) | 1.01 (inactive) | 1.02 (inactive) | 1 (inactive) | 1 (inactive) | 1.07 (inactive) |
| COP(=O)(OC)OC=C(Cl)Cl | 1.05 | 1.03 | 0.995 | 1.07 | 0.89 (inactive) | 1.05 (inactive) | 1.06 (inactive) | 0.985 (inactive) | 0.921 (inactive) | 0.964 (inactive) | 1.06 (inactive) | 1.07 (inactive) |
| C[N+](C)(C)CCCCCCCCCC[N+](C)(C)C [Decamethonium bromide] | 0.947 | 0.999 | 1 | 1.01 | 0.907 (inactive) | 1.13 (inactive) | 1.13 (inactive) | 0.923 (inactive) | 0.933 (inactive) | 0.877 (inactive) | 1.08 (inactive) | 1.11 (inactive) |
| CCc1nn(C)c(C(=O)NCc2ccc(Oc3ccc(C)cc3)cc2)c1Cl | 0.969 | 1.02 | 1.01 | 1.17 | 0.963 (inactive) | 0.927 (inactive) | 1.02 (inactive) | 0.947 (inactive) | 1 (inactive) | 1.01 (inactive) | 0.998 (inactive) | 1.04 (inactive) |
| C[C@@H]1C[C@@H]([C@H](O)CC2CC(=O)NC(=O)C2)C(=O)[C@@H](C)C1 [Cycloheximide] | 1.17 | 0.978 | 0.995 | 1.25 | 1.08 (inactive) | 0.956 (inactive) | 1.01 (inactive) | 1.06 (inactive) | 1.03 (inactive) | 1.01 (inactive) | 0.998 (inactive) | 0.95 (inactive) |
| C[C@]12CC[C@H](O)C[C@H]1CC[C@@H]1[C@@H]2C[C@@H](O)[C@]2(C)[C@@H](C3=CC(=O)OC3)CC[C@]12O [Digoxigenin] | 0.957 | 1.07 | 1.03 | 0.974 | 0.938 (inactive) | 1.04 (inactive) | 1.12 (inactive) | 1.04 (inactive) | 0.964 (inactive) | 1.01 (inactive) | 1.01 (inactive) | 1.12 (inactive) |
| CCc1cccc(C)c1N(C(=O)CCl)[C@@H](C)COC | 1.01 | 1.01 | 0.995 | 0.912 | 1.01 (inactive) | 1.07 (inactive) | 1.01 (inactive) | 1.02 (inactive) | 0.999 (inactive) | 0.998 (inactive) | 0.997 (inactive) | 1.04 (inactive) |
| CCCC(Cn1cncn1)c1ccc(Cl)cc1Cl (stereo not drawn) | 0.931 | 0.973 | 1.02 | 0.977 | 1.02 (inactive) | 1.01 (inactive) | 0.984 (inactive) | 1.02 (inactive) | 1.02 (inactive) | 0.965 (inactive) | 0.997 (inactive) | 0.953 (inactive) |
